Laboratory results from the supplement of paper PMC10849652.
Of roughly 7,900 targets only a part is listed; those with a hit were picked by preference. About 0.6% of all pairs of compound and target were hits.

compound: NC1(c2ccc(-c3nc4ccn5c(=O)[nH]nc5c4cc3-c3ccccc3)cc2)CCC1; assay: log2 fold change, soluble protein after heating vs DMSO (PISA); higher = thermal stabilisation; K562 cells, 10 uM, 30 min; active = over 0.2 and 3.5 SD of the protein, either way, in both replicates (recomputed)
Outline: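 K562 cells at 2×10^6 cells/mL were given 10 μM compound for 30 min. Aliquots then went through 3 min of heating across 48°C-58°C, were pooled, and were extracted in PBS with 0.5% NP-40 at 4°C, and the supernatant after 21,000xg for 90 min was quantified by TMTpro 16plex LC-MS/MS with channel sums equalised. Thermal stability relative to control samples, from duplicates, is given as log2 fold change.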

Chain of MTHFD1, A0A384N5Y3 (A0A384N5Y3 whole entry, looked up): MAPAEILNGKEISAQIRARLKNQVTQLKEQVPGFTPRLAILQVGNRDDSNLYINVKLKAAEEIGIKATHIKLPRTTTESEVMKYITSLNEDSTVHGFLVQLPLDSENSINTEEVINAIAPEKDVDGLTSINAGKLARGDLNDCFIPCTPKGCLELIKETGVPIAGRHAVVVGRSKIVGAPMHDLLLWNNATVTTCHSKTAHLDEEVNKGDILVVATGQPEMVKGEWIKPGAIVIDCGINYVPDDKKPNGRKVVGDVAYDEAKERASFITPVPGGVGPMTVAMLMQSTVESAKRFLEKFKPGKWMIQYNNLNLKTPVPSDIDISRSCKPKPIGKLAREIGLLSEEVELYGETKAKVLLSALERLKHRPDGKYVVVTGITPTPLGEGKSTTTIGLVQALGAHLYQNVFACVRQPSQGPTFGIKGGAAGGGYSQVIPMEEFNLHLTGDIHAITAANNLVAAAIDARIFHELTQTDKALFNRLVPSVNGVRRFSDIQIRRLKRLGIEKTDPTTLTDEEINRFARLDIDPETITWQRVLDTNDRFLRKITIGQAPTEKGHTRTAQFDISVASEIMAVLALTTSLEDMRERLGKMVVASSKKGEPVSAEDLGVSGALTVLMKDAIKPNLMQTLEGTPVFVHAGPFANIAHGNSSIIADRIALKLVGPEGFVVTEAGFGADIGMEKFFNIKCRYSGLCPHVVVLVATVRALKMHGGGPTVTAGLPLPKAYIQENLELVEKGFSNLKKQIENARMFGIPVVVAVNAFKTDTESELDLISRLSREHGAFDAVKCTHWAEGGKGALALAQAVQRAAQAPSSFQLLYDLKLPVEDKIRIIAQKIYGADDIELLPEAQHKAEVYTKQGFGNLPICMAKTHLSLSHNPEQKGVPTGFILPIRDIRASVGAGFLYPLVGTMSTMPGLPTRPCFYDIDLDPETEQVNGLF
Chain of UniProt P15531 (P15531 whole entry, looked up): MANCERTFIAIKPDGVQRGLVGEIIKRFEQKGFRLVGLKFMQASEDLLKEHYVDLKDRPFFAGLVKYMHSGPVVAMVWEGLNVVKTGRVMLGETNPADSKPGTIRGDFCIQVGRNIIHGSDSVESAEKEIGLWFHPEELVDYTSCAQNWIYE
Chain of UniProt P46934 (P46934 whole entry, looked up): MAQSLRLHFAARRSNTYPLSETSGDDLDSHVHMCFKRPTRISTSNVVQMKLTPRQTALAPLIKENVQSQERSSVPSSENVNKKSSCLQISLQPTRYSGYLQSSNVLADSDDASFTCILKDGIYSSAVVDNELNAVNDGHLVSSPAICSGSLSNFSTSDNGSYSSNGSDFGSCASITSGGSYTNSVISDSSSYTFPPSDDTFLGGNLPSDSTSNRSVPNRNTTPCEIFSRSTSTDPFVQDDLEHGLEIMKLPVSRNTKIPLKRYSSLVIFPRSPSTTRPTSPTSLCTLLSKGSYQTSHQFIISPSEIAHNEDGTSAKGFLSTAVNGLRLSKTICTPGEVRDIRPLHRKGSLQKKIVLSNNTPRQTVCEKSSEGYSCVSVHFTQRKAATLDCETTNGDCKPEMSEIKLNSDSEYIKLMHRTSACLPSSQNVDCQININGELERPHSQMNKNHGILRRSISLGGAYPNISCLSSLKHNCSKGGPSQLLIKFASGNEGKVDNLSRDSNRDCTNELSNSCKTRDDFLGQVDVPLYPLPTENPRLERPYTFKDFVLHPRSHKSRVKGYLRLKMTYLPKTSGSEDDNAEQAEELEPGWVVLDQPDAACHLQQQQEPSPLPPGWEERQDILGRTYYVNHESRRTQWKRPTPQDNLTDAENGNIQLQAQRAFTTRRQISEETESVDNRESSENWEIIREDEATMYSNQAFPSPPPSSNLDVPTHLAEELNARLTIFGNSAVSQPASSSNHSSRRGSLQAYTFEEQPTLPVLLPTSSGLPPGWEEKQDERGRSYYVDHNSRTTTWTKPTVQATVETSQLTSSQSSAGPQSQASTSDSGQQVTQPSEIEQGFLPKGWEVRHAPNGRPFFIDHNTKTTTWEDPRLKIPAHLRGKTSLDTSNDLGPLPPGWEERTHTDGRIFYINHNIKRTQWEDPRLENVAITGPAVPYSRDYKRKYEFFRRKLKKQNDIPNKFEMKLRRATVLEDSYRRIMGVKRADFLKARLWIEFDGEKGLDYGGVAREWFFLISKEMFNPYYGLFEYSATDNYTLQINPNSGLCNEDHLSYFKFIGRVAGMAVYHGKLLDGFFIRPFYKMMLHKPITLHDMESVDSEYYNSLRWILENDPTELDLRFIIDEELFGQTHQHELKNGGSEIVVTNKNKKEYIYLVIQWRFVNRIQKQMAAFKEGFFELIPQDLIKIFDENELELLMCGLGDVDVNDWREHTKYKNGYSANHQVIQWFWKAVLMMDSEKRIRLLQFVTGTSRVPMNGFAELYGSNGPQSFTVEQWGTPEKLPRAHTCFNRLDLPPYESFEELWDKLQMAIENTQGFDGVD
Chain of UniProt Q15021 (Q15021 whole entry, looked up): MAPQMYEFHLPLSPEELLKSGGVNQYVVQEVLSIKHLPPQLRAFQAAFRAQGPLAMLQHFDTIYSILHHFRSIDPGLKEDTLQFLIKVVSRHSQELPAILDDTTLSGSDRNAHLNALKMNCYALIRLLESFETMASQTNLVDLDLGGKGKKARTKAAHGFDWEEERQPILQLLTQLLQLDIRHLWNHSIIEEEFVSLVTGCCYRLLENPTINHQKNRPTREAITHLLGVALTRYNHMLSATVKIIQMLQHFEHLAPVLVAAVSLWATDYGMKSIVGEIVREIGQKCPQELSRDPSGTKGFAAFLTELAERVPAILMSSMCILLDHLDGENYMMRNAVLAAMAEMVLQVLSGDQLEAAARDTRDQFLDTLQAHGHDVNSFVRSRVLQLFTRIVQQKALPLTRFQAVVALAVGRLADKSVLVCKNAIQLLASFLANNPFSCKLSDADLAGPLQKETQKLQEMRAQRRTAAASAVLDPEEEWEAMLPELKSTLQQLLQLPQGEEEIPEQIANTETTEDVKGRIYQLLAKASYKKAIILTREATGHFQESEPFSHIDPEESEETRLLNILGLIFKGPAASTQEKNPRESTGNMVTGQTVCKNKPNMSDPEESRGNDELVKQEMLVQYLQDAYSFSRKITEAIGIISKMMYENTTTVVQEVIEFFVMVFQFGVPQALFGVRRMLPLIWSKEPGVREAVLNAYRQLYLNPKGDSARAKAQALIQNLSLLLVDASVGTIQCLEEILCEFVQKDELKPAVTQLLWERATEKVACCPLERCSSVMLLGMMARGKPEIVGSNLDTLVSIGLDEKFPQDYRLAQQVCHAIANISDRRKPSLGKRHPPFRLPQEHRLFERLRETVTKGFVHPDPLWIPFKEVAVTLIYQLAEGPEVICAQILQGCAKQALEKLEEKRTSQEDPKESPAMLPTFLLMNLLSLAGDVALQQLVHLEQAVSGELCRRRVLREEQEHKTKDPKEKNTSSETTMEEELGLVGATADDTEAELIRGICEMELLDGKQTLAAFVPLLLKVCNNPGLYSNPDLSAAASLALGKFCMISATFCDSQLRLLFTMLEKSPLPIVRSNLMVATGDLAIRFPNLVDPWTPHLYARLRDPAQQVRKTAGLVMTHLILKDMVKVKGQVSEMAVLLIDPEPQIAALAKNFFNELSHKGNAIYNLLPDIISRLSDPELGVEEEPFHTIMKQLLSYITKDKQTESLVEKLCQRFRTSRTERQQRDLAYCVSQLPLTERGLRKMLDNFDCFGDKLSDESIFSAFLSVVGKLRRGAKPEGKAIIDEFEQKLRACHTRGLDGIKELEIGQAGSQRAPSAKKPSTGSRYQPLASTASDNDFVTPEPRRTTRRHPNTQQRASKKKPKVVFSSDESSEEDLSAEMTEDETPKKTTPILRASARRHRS
Chain of UniProt P15559 (P15559 whole entry, looked up): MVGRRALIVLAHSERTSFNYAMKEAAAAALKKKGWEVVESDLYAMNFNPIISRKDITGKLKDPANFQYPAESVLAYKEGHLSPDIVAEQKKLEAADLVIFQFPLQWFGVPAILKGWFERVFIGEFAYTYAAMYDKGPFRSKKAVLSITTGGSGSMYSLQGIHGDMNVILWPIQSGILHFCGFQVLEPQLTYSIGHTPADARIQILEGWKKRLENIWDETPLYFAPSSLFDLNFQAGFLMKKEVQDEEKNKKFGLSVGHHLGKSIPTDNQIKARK
Chain of UniProt Q14978 (Q14978 whole entry, looked up): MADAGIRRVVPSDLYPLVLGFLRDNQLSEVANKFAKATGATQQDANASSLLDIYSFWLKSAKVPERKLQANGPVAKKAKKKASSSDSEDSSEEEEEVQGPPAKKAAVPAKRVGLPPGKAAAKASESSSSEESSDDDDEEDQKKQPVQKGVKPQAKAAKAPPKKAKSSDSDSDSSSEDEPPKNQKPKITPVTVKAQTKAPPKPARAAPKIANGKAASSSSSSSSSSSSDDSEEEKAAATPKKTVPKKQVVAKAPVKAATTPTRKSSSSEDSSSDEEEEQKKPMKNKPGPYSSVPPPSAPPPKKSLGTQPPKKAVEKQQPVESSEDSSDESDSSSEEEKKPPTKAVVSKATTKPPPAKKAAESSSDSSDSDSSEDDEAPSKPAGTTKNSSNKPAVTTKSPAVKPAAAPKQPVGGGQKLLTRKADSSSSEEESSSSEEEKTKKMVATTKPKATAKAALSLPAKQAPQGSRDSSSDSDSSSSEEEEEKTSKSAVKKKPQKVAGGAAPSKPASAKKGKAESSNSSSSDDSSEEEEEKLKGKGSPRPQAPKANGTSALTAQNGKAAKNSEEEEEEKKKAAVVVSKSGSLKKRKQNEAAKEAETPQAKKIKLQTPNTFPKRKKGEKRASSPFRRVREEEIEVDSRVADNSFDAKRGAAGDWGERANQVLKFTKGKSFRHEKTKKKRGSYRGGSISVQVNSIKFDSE
Chain of UniProt Q9HAN9 (Q9HAN9 whole entry, looked up): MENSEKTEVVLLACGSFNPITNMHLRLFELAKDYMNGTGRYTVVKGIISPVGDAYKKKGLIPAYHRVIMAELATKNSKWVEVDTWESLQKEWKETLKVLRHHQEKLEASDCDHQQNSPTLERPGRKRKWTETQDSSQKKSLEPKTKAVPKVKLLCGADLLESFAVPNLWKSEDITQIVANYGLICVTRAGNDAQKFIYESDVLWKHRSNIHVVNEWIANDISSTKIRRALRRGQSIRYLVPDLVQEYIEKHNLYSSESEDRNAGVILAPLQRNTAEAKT

log2 fold change, inactive:
NFATC2 (UniProt Q13469) -0.064
MRPS18B (UniProt Q9Y676) 0.021
PACS1 (UniProt Q6VY07) -0.081
NUP205 (UniProt Q92621) -0.075
NA, A0A0B4J2A0 -0.061
OSBP (UniProt P22059) -0.17
MKNK1 (UniProt Q9BUB5) -0.158
NMNAT1 (UniProt Q9HAN9) 0.197
MRPS25 (UniProt P82663) 0.04
NME1 isoform 2 (UniProt P15531) -0.003
MRPL47 (UniProt Q9HD33) 0.039
NDUFA12 (UniProt Q9UI09) -0.227
MOV10 (UniProt Q9HCE1) 0.178
MTHFD1, A0A384N5Y3 0.17
MRPS5 (UniProt P82675) -0.057
NFATC2IP (UniProt Q8NCF5) -0.087
NOL11 (UniProt Q9H8H0) 0.041
NDUFA6 (UniProt P56556) -0.113
OSBPL8 (UniProt Q9BZF1) 0.063
NOSIP (UniProt Q9Y314) -0.095
NR2C2 isoform 2 (UniProt P49116) -0.211
NDUFB8 (UniProt O95169) -0.008
NQO1 (UniProt P15559) -0.018
MSH2 (UniProt P43246) -0.109
MT-ATP6 (UniProt P00846) 0.197
MRPS2 (UniProt Q9Y399) -0.102
NOB1 (UniProt Q9ULX3) -0.041
MPP1 (UniProt Q00013) -0.159
NUCKS1 (UniProt Q9H1E3) 0.014
ORC3 isoform 2 (UniProt Q9UBD5) -0.093
NOLC1 isoform 2 (UniProt Q14978) -0.011
NEDD4 isoform 4 (UniProt P46934) -0.187
MRPS22 (UniProt P82650) -0.098
MSTO1 (UniProt Q9BUK6) -0.144
NCAPD2 (UniProt Q15021) -0.149
MYL12B (UniProt O14950) -0.013
NEU1 (UniProt Q99519) -0.114
NA, A0A096LPI6 -0.012
MRPS33 (UniProt Q9Y291) -0.032
